Shown are actives, neighbours in structure and some others; about 3.3% of the full set was active somewhere.
PI5P4K alpha inh: blocks human PI5P4K alpha kinase activity. P48426. PI5P4Kalpha enzyme, ADP-Glo luminescence, 60 min; active compounds read low. max response, %. 330,000 compounds, 1.2% hits; active = max response of -50% or lower; inconclusive = between -30% and -50%; inactive = -30% or higher; also: value at the top dose of about 77 µM; % is scaled to controls: 0 for no effect and ±100 for the full control effect
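Compounds were pin-transferred onto PI5P4Kalpha and substrate in HEPES pH 7.4 buffer with EGTA, CHAPS and 5% DMSO. ATP (5 microM final) started the reaction, which ran 60 minutes at room temperature before ADP-Glo detection.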
PI4K2A block: inhibitors of human PI4K2A. purified PI4K2A, ADP-Glo luminescence, 1 h; active compounds read low. activity change, negative = inhibition, % at 76.9 µM. 420,000 compounds, 0.13% hits. AID 1346378; in the data active = activity change below about -50%; inconclusive = mostly about -30% to -49%;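 also: -100% = wells without enzyme as full effect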
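PI4K2A activity was measured by ADP-Glo luminescence: enzyme (4 ug/mL stock) and phosphatidylinositol (1.2 mM stock) in Tris pH 7.5/MgCl2/EGTA/Triton X-100 buffer were reacted with ATP (300 microM stock) for one hour at ambient temperature.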
DRD3 antagonist: blocks the human D3 dopamine receptor; P35462; D3R cells, DiscoveRx beta-arrestin luminescence, antagonist mode; active compounds read low; max response, negative = inhibition, %; 360,000 compounds, 2.5% hits; in the data active = max response below about -50%; inconclusive = no clear call, values can overlap the other calls; also: % is scaled to controls: 0 for no effect and ±100 for the full control effect
Target sequence (P35462 whole entry, looked up): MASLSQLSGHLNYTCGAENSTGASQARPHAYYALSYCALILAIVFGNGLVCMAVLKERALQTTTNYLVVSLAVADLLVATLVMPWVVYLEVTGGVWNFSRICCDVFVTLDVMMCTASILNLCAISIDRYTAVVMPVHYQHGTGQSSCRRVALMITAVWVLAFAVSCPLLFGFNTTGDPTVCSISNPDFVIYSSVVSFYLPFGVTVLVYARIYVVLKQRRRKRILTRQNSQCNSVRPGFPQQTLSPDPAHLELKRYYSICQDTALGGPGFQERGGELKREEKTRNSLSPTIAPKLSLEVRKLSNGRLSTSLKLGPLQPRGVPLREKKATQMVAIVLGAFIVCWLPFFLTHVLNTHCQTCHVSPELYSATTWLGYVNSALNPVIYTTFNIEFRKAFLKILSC
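Cells plated overnight at 1500 cells/well, then exposed to library compounds with dopamine controls for 90 minutes at 37 degrees C. DiscoveRx reagent added for 30–60 minutes at room temperature; luminescence read, quantitative HTS format.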
LDHA inh: inhibitors of human lactate dehydrogenase A. P00338. purified LDHA, NADH/diaphorase-resazurin fluorescence; active compounds read low. activity change, % (values are at about 110 or 230 µM). 480,000 compounds, 0.15% hits; in the data active = activity change below about -30%; inconclusive = mostly about -25% to -30%;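 also: plate controls were DMSO wells for no effect and wells without enzyme for full effect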
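LDH5 2 nM; NADH 0.06 mM, pyruvate 0.2 mM; 200 mM Tris pH 7.4, EDTA, Tween-20; 5 min RT. Detection: diaphorase 0.133 mg/mL + resazurin 37 µM, fluorescence ex540/em590 at 0 and 20 min; normalized to enzyme-free and DMSO wells.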
D3 ag: agonists of human D3 dopamine receptor. D3R DiscoveRx beta-arrestin cells, luminescence, 90 min. max activation, %. P35462. 410,000 compounds, 0.58% hits; in the data active = max activation above about 30%; also: 0% is about no effect
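Cells at 1500/well, incubated overnight, then treated with pinned compounds (dopamine as control) for 90 min at 37 degrees C. DiscoveRx reagent added for 30 - 60 minutes at room temperature; luminescence read.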
An asterisk follows results filed as active; u = inconclusive; x = no result shown; ! = not active in a repeat.

SMILES	PI5P4K alpha inh	PI4K2A block	DRD3 antagonist	LDHA inh	D3 ag
O=C(Oc1ccc2c(-c3cc4ccccc4oc3=O)cc(=O)oc2c1)C1CC1	x	x	x	0.0	x
CCOc1cc(CNc2ccc(O)cc2)cc(Br)c1OCc1ccccc1F	4.1	u	0.1	20.8	5.2
COc1ccc(Cl)cc1C(=O)NCC(c1ccco1)N1CCCC1 (stereo not given)	x	-1.5	-81.5*	-9.4	-56.5
Cc1ccc(NC(=O)CSc2nnc(C)c(=O)n2N)c(C)c1	-0.4	-0.8	1.5	-37.5*	5.8
COc1cc(/C=C2/SC(=Nc3ccc(O)cc3)NC2=O)ccc1O	-89.5*	-1.9	-8.8	-3.9	-9.7
Cc1ccc(C(=O)NCCN2CCC(n3c(=O)[nH]c4ccccc43)CC2)cc1C	1.5	-1.3	-110.8*	0.0	-16.9
CCN1C(=O)/C(=C/C=C2/SCCN2C)SC1=S	3.0	-4.7	-16.7	13.9	-10.1
C[C@@H]1CN([C@H](C)CO)C(=O)CCCn2nncc2CO[C@H]1CN(C)C(=O)Nc1ccc2c(c1)OCO2	-1.8	-0.5	u	7.9	-8.3
Oc1ccc(Cl)c2cccnc12	-2.4	-15.9	-59.1*	13.9	-17.1
O=C(NC1CCCC1)C(c1ccc(Cl)cc1)N1CCN(C2CCCCC2)CC1 (stereo not given)	-11.2	10.1	-5.5	-3.1	-17.2
CN(C)CCOCCOc1ccccc1-c1ccccc1	x	10.4	-68.6*	-46.9*	-24.9
NCCS	-19.6	-3.0	-85.5*	-10.3	64.9*!
CN(C)Cc1c(O)ccc2c3c(c(=O)oc12)CCCCC3	0.6	-3.3	16.2	3.5	5.2
O=C1C=CC(O)(c2cc(=O)c3c(O)cc(O)cc3o2)C=C1	u	u	-80.4*	3.0	-31.7
O=C(CSc1nc2ccccc2o1)OCC(=O)c1ccc(Cl)cc1	x	x	x	-0.7	x
COc1cccc2c(SCC(=O)N/N=C/c3ccc(O)c(O)c3)cc(C)nc12	-5.1	1.6	4.5	2.1	30.6*
COc1ccc(C(NC(=O)C2CCN(CCOc3ccc(F)cc3)CC2)c2cccs2)cc1 (stereo not given)	-0.8	-3.9	-68.3*	-7.5	-24.0
CC1(C)CC(=O)C(N=Nc2ccc(Br)cc2)=C(O)C1	-1.3	-0.6	-10.4	-3.9	2.4
CC(C)(C)OC(=O)NCCc1nnc(S(=O)(=O)Cc2ccc(Cl)cc2Cl)o1	1.5	38.8	-70.5*	-8.6	-14.6
COc1ccccc1/C=C/CN1CCN(Cc2ccc(F)cc2)C(CCO)C1 (stereo not given)	-5.0	2.6	-82.3*	-2.0	-43.4
O=C(c1cccc(F)c1)N1CCC(N2CCCCCC2)CC1	4.9	0.8	-73.6*	-15.6	2.9
CCOc1ccc(S(=O)(=O)N(CC)CC)cc1NC(=O)c1cccc(CN2CCCC2=O)c1	x	x	x	1.1	x
CCC(C)(C)n1nnnc1C(c1cc2ccc(OC)cc2[nH]c1=O)N1CCCCC1 (stereo not given)	-11.3	1.7	-23.2	-12.4	-0.3
COc1ccc(OCC(=O)Nc2cc(OC)ccc2N2CCCCC2)cc1	25.9	2.8	24.8	-0.4	35.8*
NC(=O)c1ccccc1OCC(=O)O	-8.7	0.2	17.3	-4.3	6.0
SMILES	PI5P4K alpha inh	PI4K2A block	DRD3 antagonist	LDHA inh	D3 ag
Cc1ccccc1C(=O)N/N=C/C(C)C	x	x	x	10.3	x
Nc1nc(CN2CCN(Cc3ccccc3)CC2)nc(Nc2ccc3c(c2)OCCO3)n1	-0.5	2.1	-59.4*	9.5	-0.3
COC(=O)c1cc(Br)ccc1NC(=O)Nc1ccc(C)cc1	7.6	-3.9	-79.9*	-8.4	-6.5
COC(=O)[C@]1(CNC(=O)c2cc(F)ccc2F)CC(=O)N(C)[C@@H]1c1ccccc1	x	2.3	x	x	x
CCN1C(=O)[C@H]2[C@H]3CN=C(SCc4ccc(Cl)cc4)N3[C@@](Cc3ccccc3)(C(=O)OC)[C@H]2C1=O	12.5	-3.9	-62.7*	2.5	-48.0
CN(C)CCOc1ccccc1-c1ccccc1	x	2.6	u	u	-9.9

Assay outcomes from PubChem.
